Test results as given in the supplement of paper PMC12297408.
Where “and” joins values, the source holds several entries; their conditions need not be identical. Equal entries are not always repeated. Structures can show the parent of a compound that is named as a salt.

System: Plasmodium falciparum NF54/iGP1_RE9H ulg8 stage V gametocytes
Assay: gametocyte viability (luciferase signal relative to DMSO control) (% of DMSO control); higher = less gametocytocidal activity, active = 50 or less
Conditions: concentration: 1 µM; exposure time: 72 h
Method in brief: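 In 96-well plates holding nanolitre spots of compound (10 mM DMSO stocks), NF54/iGP1_RE9Hulg8 stage V gametocytes from day 12 were added at ~2.5% gametocytemia and 3% hematocrit in medium with 0.5% Albumax II, giving single wells at 10 µM or 1 µM. Incubation lasted 72 h at 37 °C. Each 90 µl sample then received 10 µl D-luciferin (30 mg/ml) before luminescence reading on an IVIS Lumina II, and viability was normalized to the mean of DMSO vehicle wells on the same plate.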

| Structure (SMILES) | gametocyte viability |
| --- | --- |
| O=C(Nc1c[nH]nc1-c1nc2ccc(CN3CCOCC3)cc2[nH]1)NC1CC1 | 131 (inactive) |
| O=C1NC(=O)/C(=C/c2ccc3c(c2)OC(F)(F)O3)S1 | 103 (inactive) |
| CNC(=O)c1cc(COc2nnc(Nc3ccc(Cl)cc3)c3ccoc23)ccn1 [Telatinib (BAY 57-9352)] | 115 (inactive) |
| N#CC(=C(/N)Sc1ccccc1N)/C(C#N)=C(\N)Sc1ccccc1N | 94.3 (inactive) |
| COC(=O)Nc1ccc(-c2nc(N3CCOCC3)c3cnn(C4CCN(Cc5cccnc5)CC4)c3n2)cc1 | 115 (inactive) |
| Cn1cnc2nc(NCCO)nc(NCc3ccccc3)c21 [Iso-olomoucine] | 95 (inactive) |
| CC[C@H](CO)Nc1nc(NCc2ccccc2)c2ncn(C(C)C)c2n1 [Roscovitine] | 107 (inactive) |
| CNC(=O)c1ccc(C)c(-n2c(C)cc(OCc3ccc(F)cc3F)c(Br)c2=O)c1 | 100 (inactive) |
| O=C(O)c1ccc2nc(-c3ccccc3)c(-c3ccccc3)nc2c1 | 98.6 (inactive) |
| CNC(=O)c1cc(Oc2ccc(NC(=O)Nc3ccc(Cl)c(C(F)(F)F)c3)cc2)ccn1 [Sorafenib (Nexavar)] | 114 (inactive) |
| CC(=O)c1c(C)c2cnc(Nc3ccc(N4CCNCC4)cn3)nc2n(C2CCCC2)c1=O | 98 (inactive) |
| CCCS(=O)(=O)Nc1ccc(F)c(C(=O)c2c[nH]c3ncc(Cl)cc23)c1F | 102 (inactive) |
| CC1(COc2ccc3c(c2)ncn3-c2ccc3cccc(N4CCC(N)CC4)c3n2)COC1 | 125 (inactive) |
| Cc1nc(N)sc1-c1ccnc(Nc2ccc(N3CCOCC3)cc2)n1 | 107 (inactive) |
| Cc1ccc(NC(=O)c2ccc(CN3CCN(C)CC3)cc2)cc1Nc1nccc(-c2cccnc2)n1 [Imatinib Mesylate] | 108 (inactive) |
| O=c1cc(N2CCOCC2)oc2c(-c3cccc4c3sc3ccccc34)cccc12 | 106 (inactive) |

Same assay, conditions: concentration: 10 µM; exposure time: 72 h

| Structure (SMILES) | gametocyte viability |
| --- | --- |
| Cc1cc(Nc2cc(CN3CCOCC3)c3nc(C)c(Cc4ccc(Cl)cc4F)n3n2)n[nH]1 | 97.8 (inactive) |
| CO[C@H]1C[C@@H]2CC[C@@H](C)[C@@](O)(O2)C(=O)C(=O)N2CCCC[C@H]2C(=O)O[C@H]([C@H](C)C[C@@H]2CC[C@@H](O)[C@H](OC)C2)CC(=O)[C@H](C)/C=C(\C)[C@@H](O)[C@@H](OC)C(=O)[C@H](C)C[C@H](C)/C=C/C=C/C=C/1C [Rapamycin (Sirolimus)] | 79.7 (inactive) |
| O=S(=O)(NCCNC/C=C/c1ccc(Br)cc1)c1cccc2cnccc12 | 93.1 (inactive) |
| CC(C)n1cnc2c(NCc3ccccc3)nc(NCCO)nc21 [N9-isopropyl-olomoucine] | 91 (inactive) |
| Cc1ncc(-c2ccnc(Nc3ccc(S(C)(=O)=O)cc3)n2)n1C(C)C | 119 (inactive) |
| COc1cc(Nc2ncc(F)c(Nc3ccc4c(n3)NC(=O)C(C)(C)O4)n2)cc(OC)c1OC [R406(free base)] | 103 (inactive) |
| Clc1ccc(C2(c3ccc(-c4cn[nH]c4)cc3)CCNCC2)cc1 | 76.9 (inactive) |
| C[C@@H](N)[C@H]1CC[C@H](C(=O)Nc2ccncc2)CC1 | 107 (inactive) and 111 (inactive) |
| CCOc1cc2ncc(C#N)c(Nc3ccc(F)c(Cl)c3)c2cc1NC(=O)/C=C/CN(C)C [Pelitinib (EKB-569)] | 99.8 (inactive) |
| CNC(=O)c1ccccc1Sc1ccc2c(/C=C/c3ccccn3)n[nH]c2c1 [Axitinib] | 98.8 (inactive) |
| CCCCCCCCCCCCCCCC(=O)OC(CC(=O)[O-])C[N+](C)(C)C (racemic) [Palmitoyl-DL-carnitine] | 108 (inactive) |
| Oc1cc(O)cc(/C=C/c2ccc(O)c(O)c2)c1 [Piceatannol] | 38.4 (active) |
| Cc1nc(NC(=O)N2CCC[C@H]2C(N)=O)sc1-c1csc(C(C)(C)C)n1 | 92.9 (inactive) |
| COc1cc2nccc(Oc3ccc(NC(=O)C4(C(=O)Nc5ccc(F)cc5)CC4)cc3)c2cc1OC [XL-184 free base (Cabozantinib)] | 83.1 (inactive) |
| Cc1ccc(-c2nn(C(C)(C)C)c3ncnc(N)c23)cc1 | 105 (inactive) |
| CNC(=O)c1c(F)cccc1Nc1nc(Nc2cc3c(cc2OC)CCN3C(=O)CN(C)C)nc2[nH]ccc12 | 113 (inactive) |
| COc1cc(Nc2ncc(F)c(Nc3ccc4c(n3)NC(=O)C(C)(C)O4)n2)cc(OC)c1OC | 104 (inactive) |
| COc1cc(Nc2ncc(F)c(Nc3ccc4c(n3)N(COP(=O)(O)O)C(=O)C(C)(C)O4)n2)cc(OC)c1OC | 101 (inactive) |
| O=c1cc(-c2ccc(O)cc2)oc2cc(O)cc(O)c12 [Apigenin] | 65.3 (inactive) |
| CN(C)Cc1cccc(N=C(c2ccccc2)c2c(O)[nH]c3cc(C(=O)N(C)C)ccc23)c1 | 121 (inactive) |

| Structure (SMILES) | gametocyte viability |
| --- | --- |
| CCC[C@H](NC(=O)/C(C#N)=C/c1cccc(Br)n1)c1ccccc1 | 106 (inactive) |
| Cc1ccc(C(=O)Nc2ccc(CN3CCN(C)CC3)c(C(F)(F)F)c2)cc1C#Cc1cnc2cccnn12 | 130 (inactive) |
| CC(=O)Nc1cccc(-n2c(=O)n(C3CC3)c(=O)c3c(Nc4ccc(I)cc4F)n(C)c(=O)c(C)c32)c1 | 82.7 (inactive) |
| Cc1cnc(Nc2ccc(N3CCN(C)CC3)cc2)nc1Nc1cccc(S(=O)(=O)NC(C)(C)C)c1 | 66.6 (inactive) |
| O=C(Nc1c[nH]nc1-c1nc2ccc(CN3CCOCC3)cc2[nH]1)NC1CC1 | 113 (inactive) |
| O=C1NC(=O)/C(=C/c2ccc3c(c2)OC(F)(F)O3)S1 | 106 (inactive) |
| CNC(=O)c1cc(COc2nnc(Nc3ccc(Cl)cc3)c3ccoc23)ccn1 [Telatinib (BAY 57-9352)] | 115 (inactive) |
| N#CC(=C(/N)Sc1ccccc1N)/C(C#N)=C(\N)Sc1ccccc1N | 95.9 (inactive) |
| COC(=O)Nc1ccc(-c2nc(N3CCOCC3)c3cnn(C4CCN(Cc5cccnc5)CC4)c3n2)cc1 | 117 (inactive) |
| Cn1cnc2nc(NCCO)nc(NCc3ccccc3)c21 [Iso-olomoucine] | 102 (inactive) |
| CC[C@H](CO)Nc1nc(NCc2ccccc2)c2ncn(C(C)C)c2n1 [Roscovitine] | 105 (inactive) |
| CNC(=O)c1ccc(C)c(-n2c(C)cc(OCc3ccc(F)cc3F)c(Br)c2=O)c1 | 108 (inactive) |
| O=C(O)c1ccc2nc(-c3ccccc3)c(-c3ccccc3)nc2c1 | 95.2 (inactive) |
| CNC(=O)c1cc(Oc2ccc(NC(=O)Nc3ccc(Cl)c(C(F)(F)F)c3)cc2)ccn1 [Sorafenib (Nexavar)] | 115 (inactive) |
| CC(=O)c1c(C)c2cnc(Nc3ccc(N4CCNCC4)cn3)nc2n(C2CCCC2)c1=O | 103 (inactive) |
| CCCS(=O)(=O)Nc1ccc(F)c(C(=O)c2c[nH]c3ncc(Cl)cc23)c1F | 107 (inactive) |
| CC1(COc2ccc3c(c2)ncn3-c2ccc3cccc(N4CCC(N)CC4)c3n2)COC1 | 112 (inactive) |
| Cc1nc(N)sc1-c1ccnc(Nc2ccc(N3CCOCC3)cc2)n1 | 108 (inactive) |
| Cc1ccc(NC(=O)c2ccc(CN3CCN(C)CC3)cc2)cc1Nc1nccc(-c2cccnc2)n1 [Imatinib Mesylate] | 111 (inactive) |
| O=c1cc(N2CCOCC2)oc2c(-c3cccc4c3sc3ccccc34)cccc12 | 105 (inactive) |
